Screening results: PubChem BioAssay, The Scripps Research Institute Molecular Screening Center
proKLK7 act: activates the human kallikrein-7 zymogen; activation, % at 7 µM; hit rate 0.9% among 370,000; AID 652039; purified proKLK7, EDANS-DABCYL substrate fluorescence; 100% is mature enzyme control, 0% vehicle;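 active = activation above the mean of all tested compounds plus 3 SD, computed per campaign excluding outliers beyond control limits, cut at about 13% in these data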
PLC-gamma1 inh: PLC-gamma1 (human) inhibition, primary screen; P19174; purified PLC-gamma1, fluorogenic substrate, fluorescence; inhibition, % at 12.2 µM; hit rate 0.84% among 370,000
Target sequence (P19174 whole entry, looked up): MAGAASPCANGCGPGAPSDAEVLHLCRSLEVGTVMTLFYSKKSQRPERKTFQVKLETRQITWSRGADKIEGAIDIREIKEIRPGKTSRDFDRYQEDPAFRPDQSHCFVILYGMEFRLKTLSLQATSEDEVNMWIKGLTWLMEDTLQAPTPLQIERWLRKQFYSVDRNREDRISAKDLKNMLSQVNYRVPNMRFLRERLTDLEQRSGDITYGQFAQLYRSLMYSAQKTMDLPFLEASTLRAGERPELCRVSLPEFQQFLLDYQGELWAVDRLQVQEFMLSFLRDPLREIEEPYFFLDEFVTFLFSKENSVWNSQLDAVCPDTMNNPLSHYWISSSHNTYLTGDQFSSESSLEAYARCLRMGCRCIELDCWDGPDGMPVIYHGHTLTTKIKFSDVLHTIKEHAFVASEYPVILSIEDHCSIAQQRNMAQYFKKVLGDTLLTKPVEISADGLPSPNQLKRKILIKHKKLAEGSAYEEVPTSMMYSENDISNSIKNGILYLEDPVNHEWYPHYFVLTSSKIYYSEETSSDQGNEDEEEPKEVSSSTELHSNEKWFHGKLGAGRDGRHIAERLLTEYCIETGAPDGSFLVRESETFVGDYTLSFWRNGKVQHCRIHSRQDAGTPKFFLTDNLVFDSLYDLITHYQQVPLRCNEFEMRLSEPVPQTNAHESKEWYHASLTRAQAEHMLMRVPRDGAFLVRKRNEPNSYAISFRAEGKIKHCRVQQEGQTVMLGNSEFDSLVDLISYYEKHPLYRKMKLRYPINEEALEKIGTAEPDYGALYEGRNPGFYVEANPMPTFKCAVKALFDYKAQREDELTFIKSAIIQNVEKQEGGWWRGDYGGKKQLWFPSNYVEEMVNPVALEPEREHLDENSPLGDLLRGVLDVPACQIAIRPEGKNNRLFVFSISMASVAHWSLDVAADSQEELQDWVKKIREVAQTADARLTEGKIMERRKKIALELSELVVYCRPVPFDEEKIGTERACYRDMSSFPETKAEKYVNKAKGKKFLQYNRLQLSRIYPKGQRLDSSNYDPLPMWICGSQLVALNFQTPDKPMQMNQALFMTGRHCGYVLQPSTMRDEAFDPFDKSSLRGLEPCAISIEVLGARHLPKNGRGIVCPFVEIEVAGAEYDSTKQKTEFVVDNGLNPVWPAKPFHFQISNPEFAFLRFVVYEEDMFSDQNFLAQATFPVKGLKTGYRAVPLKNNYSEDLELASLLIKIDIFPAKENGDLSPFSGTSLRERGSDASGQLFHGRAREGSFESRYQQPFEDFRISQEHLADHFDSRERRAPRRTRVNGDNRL
ADAM17 inh: inhibits human ADAM17. P78536. recombinant ADAM17, EDANS/DABCYL FRET peptide cleavage. inhibition, % at 6.95 µM. hit rate 0.83% among 370,000. AID 720648;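 active = inhibition above the mean of compounds lying between control limits plus 3 SD, set per campaign, cut at about 8.5% in these data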;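 note: 0% = DMSO-only wells as the low control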
PLC-beta3 inh: blocks human PLC-beta3 enzyme activity; inhibition, % at 12.2 µM; Purified PLC-beta3, fluorogenic substrate, fluorescence; hit rate 0.18% among 370,000; in the data active = inhibition above about 11%;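 note: 0% = median of compound wells on plate and 100% = full blocker control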
ADAM10 inh: ADAM10 inhibition, QFRET primary screen | O14672 | inhibition, % at 7 µM | hit rate 0.62% among 370,000 | recombinant ADAM10, EDANS/DABCYL FRET peptide cleavage, 3 h;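 active = inhibition above a per-campaign cutoff equal to the mean of compounds falling between control-based bounds plus 3 SD, cut at about 20% in these data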;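 note: 0% = DMSO wells while the 100% control is not disclosed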
ADAM10 counter: ADAM10 inhibition, counter-screen for ADAM17 exosite hits | recombinant ADAM10, EDANS/DABCYL FRET peptide cleavage, 3 h | shares compounds with ADAM17 inh | hit rate 47% among 2,900 | inhibition, % at 6.95 µM;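 active = mean inhibition over the triplicate runs exceeds the activity threshold set in the earlier primary screen, cut at about 20% in these data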;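 note: 0% = DMSO wells and 100% = marimastat wells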
ADAM17 confirm: human ADAM17 inhibition, confirmation | shares compounds with ADAM17 inh | recombinant ADAM17, EDANS/DABCYL QFRET peptide cleavage | inhibition, % at 6.95 µM | hit rate 65% among 2,900 | AID 743257;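 active = mean inhibition across replicates above the hit cutoff set in the primary screen, cut at about 8.5% in these data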;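 note: 0% = DMSO wells and 100% = marimastat wells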
PLCg1 ctr: counter-screen for PLC-beta3 inhibitors: inhibitors of human PLC-gamma1; hit rate 3.1% among 3,300; purified PLC-gamma1, fluorogenic substrate, fluorescence; shares compounds with PLC-gamma1 inh; inhibition, % at 12.3 µM
PLCb3 confirm: human PLC-beta3 inhibition, confirmation | purified PLC-beta3, fluorogenic substrate fluorescence | shares compounds with PLC-gamma1 inh | AID 743261 | hit rate 1% among 3,300 | inhibition, % at 12.3 µM; in the data active = inhibition above about 11%
Numbers without * were called inactive; i = inactive; · = no result given. In the library only some 2.9% were active in any assay of this set; here they are far more common. Cut-off read from the data, not from the text of the source, unless noted: active = inhibition above about 9.5%; inactive = the rest.

SMILES | proKLK7 act | PLC-gamma1 inh | ADAM17 inh | PLC-beta3 inh | ADAM10 inh | ADAM10 counter | ADAM17 confirm | PLCg1 ctr | PLCb3 confirm
O=C(C(=O)N(Cc1ccccc1)Cc1ccccc1)c1c(-c2ccccc2)[nH]c2ccccc12 | -4 | -4 | 11* | -1 | 22* | 42* | 22* | · | ·
O=c1c(Cc2ccc(Cl)cc2Cl)c(O)ccn1Cc1ccc(Cl)cc1 | 0 | 4 | 11* | -1 | 19 | 26* | 16* | · | ·
CC(C)(C)C(=O)/C=c1\[nH]c(=O)/c(=C\c2ccc(F)cc2)s1 | 1 | -3 | 10* | -4 | 18 | 3 | 6 | · | ·
C=C1CC2C=C(NC(C)=O)CC(C1)C2 (stereo not given) | 0 | 12* | 3 | 4 | -8 | · | · | -42 | -1
C[C@@H]1/C=C/CC(=O)N[C@H](c2cccc(Br)c2)[C@H](C)/C=C/CC(=O)N[C@@H]1c1cccc(Br)c1 | 1 | 3 | 3 | 1 | 4 | · | · | · | ·
COc1ccc(OC)c(NC(=O)CCC(=O)Nc2nnc(C(C)C)s2)c1 | -1 | 12* | 12* | -2 | 1 | -10 | -3 | -8 | -4
COc1ccc(NC(=O)CSc2nnc(C)s2)cc1S(=O)(=O)N1CCOCC1 | 0 | 5 | 3 | -6 | -12 | · | · | · | ·
CC(C)C[C@@H](NC(=O)OC(C)(C)C)C(=O)N1O[C@]23C=C[C@]14C[C@@H](O)CC[C@]4(C)C2CC[C@]1(C)[C@@H]([C@H](C)/C=C/[C@H](C)C(C)C)CC[C@H]13 (stereo not given in full) | 0 | 2 | -1 | 1 | -128 | · | · | · | ·
Oc1ccccc1-c1nc2c3ccccc3c3ccccc3c2[nH]1 | -27 | i | i | i | i | · | · | · | ·
COc1ccccc1N1CCN(C(=O)C(=O)c2cccc([N+](=O)[O-])c2)CC1 | 0 | 1 | -2 | 1 | 3 | · | · | · | ·
O=[N+]([O-])c1ccccc1Nc1ccccc1[N+](=O)[O-] | 1 | 10* | -4 | 4 | 2 | · | · | 2 | 2
CC1=NN(c2ccccc2)C(=O)/C1=C/c1cccs1 | 0 | 25* | 10* | 16* | 18 | 1 | 0 | 1 | -1
CC(Sc1nnc(-c2ccco2)n1C)C(=O)N1C(C)CCCC1C (stereo not given) | 0 | 8 | 4 | -1 | -2 | · | · | · | ·
O=S(=O)(Nc1ccc(O)c(Sc2nc3ccccc3s2)c1)c1ccc(F)cc1 | 0 | 1 | 10* | 2 | 19 | 34* | 23* | · | ·
O=c1oc2ccc(NS(=O)(=O)c3cccc4cccnc34)cc2s1 | 0 | 10* | 12* | -3 | 4 | 6 | 7 | 0 | -1
CC1=CC2=NC(=O)/C(=C\c3ccc(OC(=O)c4ccco4)cc3)C(=N)N2O1 | 0 | 9 | -4 | 12* | -10 | · | · | -2 | 0
CC1(C(=O)Nc2ccc(Cl)c(Cl)c2)CCN1C(=O)C1CCCCC1 (stereo not given) | 0 | 16* | 10* | 4 | -1 | 9 | 9.9* | -5 | -3
Cc1cccc(N2CCN(C(=O)c3ccc4ncsc4c3)CC2)c1C | 0 | 12* | 8.9* | 3 | 8 | 1 | 1 | -8 | -26
COC(=O)c1ccc(C(=O)N2CCCC(C)(C(=O)NS(=O)(=O)C3CC3)C2)cc1 (stereo not given) | 1 | 0 | -2 | 2 | 3 | · | · | · | ·
COC(=O)[C@]12C[C@H](CC(=O)NCc3ccccc3)C(=O)N(Cc3cccc4ccccc34)C1=C[C@H](COCc1ccccc1)O[C@@H]2C | 0 | 2 | 4 | -2 | 11 | · | · | · | ·
COc1ccc(-c2ccc(NS(=O)(=O)c3cccc([N+](=O)[O-])c3)cc2)nn1 | 0 | 13* | 2 | -2 | 9 | · | · | -3 | -1
